HepG2 tox = counter-screen for TGF-b inhibitors: cytotoxicity in HepG2 cells. Potency, µM (top dose mostly 46.1 µM), for inactives: at the highest dose activity change, negative = cytotoxicity, actives largely listed as cytotoxic. hit rate 0.76% among 410,000. AID 588856. HepG2 CAGA-GFP viability, ATP luminescence, 18 h; note: potency is the fitted concentration of half-maximal effect
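HepG2 CAGA-GFP cells (1000/well, DMEM with 1% FBS) received compound, then TGF-beta at 500 pg/mL final, and were incubated 18 hours at 37 degrees C. Viability was read by CellTiter-Glo luminescence. Media-only wells were set as complete cell-killing and DMSO as no toxicity.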
TDP1 cell CPT = growth inhibition of DT40 Tdp1-/-;hTDP1 cells with camptothecin (screen for TDP1 inhibitors) | hit rate 12% among 420,000 | chicken DT40 Tdp1-/-;hTDP1 cells + 20 nM CPT, ATP luminescence, 48 h | AID 686979 | Potency, µM (top dose mostly 46.2 µM), inactives show at the highest dose activity change, negative = growth inhibition, most hits filed as inhibitors; note: potency is the fitted concentration of half-maximal effect; % is set by controls: 0 for no effect and ±100 for the full control effect; nearly all actives have a fitted effect of over 55% in size
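Chicken DT40 Tdp1-/- cells stably complemented with human TDP1 were seeded at 400 cells/well in medium containing 20 nM camptothecin, exposed to pin-transferred compounds, and grown at 37 °C for at least 48 hr. Viability was read as ATP luminescence.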
IL1B secr inh = blocks inflammasome-driven IL-1 beta release. THP-1 LPS/ATP IL-1B secretion, AlphaLISA, 16 h; hits give low values. activity change, % at 57.5 µM. hit rate 4.7% among 360,000. AID 743279; in the data active = activity change below about -50%; inconclusive = mostly about -30% to -49%; note: % is set by controls: 0 for no effect and ±100 for the full control effect
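Secreted IL-1B measured by AlphaLISA bead assay after 16 h compound exposure of THP-1 cells; compounds (final up to 57.5 uM) added 1 h before LPS (250 ng/mL) and ATP (1.25 mM) stimulation; lower signal means less secretion.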
TGFb SMAD3 inh = blocks TGF-b signaling. hit rate 1.2% among 410,000. HepG2 CAGA-GFP TGF-b/SMAD3 reporter, GFP fluorescence, 18 h; TGF-beta stimulated, 500 pg/mL final. Potency, µM (highest dose often 46.1 µM), inactives show at the highest dose activity, negative = inhibition, actives largely listed as inhibitors; note: potency is the fitted concentration of half-maximal effect; % is set by controls: 0 for no effect and ±100 for the full control effect; nearly all actives have a fitted effect of over 65% in size
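Smad-responsive CAGA-GFP expression was quantified in HEPG2 cells exposed to compounds and 500 pg/mL final TGF-beta for 18 h at 37 degrees C; unstimulated wells defined full inhibition.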
DT40 TDP1 no CPT = qHTS for Inhibitors of human tyrosyl-DNA phosphodiesterase 1 (TDP1): qHTS in cells in absence of CPT; DT40 Tdp1-/- hTDP1 cells, no CPT, ATP luminescence, 48 h; Potency, µM (titrated, usually from 46.2 µM), inactives show top-dose activity change, negative = growth inhibition, most hits filed as inhibitors; hit rate 15% among 420,000; note: potency is the fitted concentration of half-maximal effect; % is set by controls: 0 for no effect and ±100 for the full control effect; nearly all actives have a fitted effect of over 55% in size
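Camptothecin absent (DMSO only). Human TDP1-complemented DT40 knockout cells, 400 cells/well, 37 °C for minimum 48 hr; ATP measured via CellTiter-Glo, 30 min dark incubation, luminescence.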
TDP1 inh = TDP1 (human) enzyme inhibition. Potency, µM (series often up to 130 µM), without a hit: at the highest dose activity change, negative = inhibition, hits mostly inhibitors. hit rate 0.28% among 350,000. recombinant TDP1, AlphaScreen DNA substrate cleavage. Q9NUW8; note: potency is the fitted concentration of half-maximal effect; % is set by controls: 0 for no effect and ±100 for the full control effect; nearly all actives have a fitted effect of over 40% in size
Target sequence (Q9NUW8 whole entry, looked up): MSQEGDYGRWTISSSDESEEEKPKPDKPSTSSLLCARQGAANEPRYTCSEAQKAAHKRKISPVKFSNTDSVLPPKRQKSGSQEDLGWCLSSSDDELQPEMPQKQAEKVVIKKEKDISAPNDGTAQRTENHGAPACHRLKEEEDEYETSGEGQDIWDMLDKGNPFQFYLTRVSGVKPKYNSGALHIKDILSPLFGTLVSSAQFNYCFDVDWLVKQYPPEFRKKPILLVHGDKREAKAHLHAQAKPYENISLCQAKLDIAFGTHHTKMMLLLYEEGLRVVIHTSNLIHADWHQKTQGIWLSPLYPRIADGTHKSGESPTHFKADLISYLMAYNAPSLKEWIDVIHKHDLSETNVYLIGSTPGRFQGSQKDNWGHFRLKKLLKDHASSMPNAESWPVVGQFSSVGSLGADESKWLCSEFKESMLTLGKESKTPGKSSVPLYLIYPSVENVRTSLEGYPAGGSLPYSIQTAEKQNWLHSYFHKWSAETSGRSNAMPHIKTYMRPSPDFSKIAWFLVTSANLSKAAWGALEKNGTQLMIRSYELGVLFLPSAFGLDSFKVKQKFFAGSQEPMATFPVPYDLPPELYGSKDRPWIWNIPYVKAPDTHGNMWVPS
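Enzyme-compound mixtures sat 15 min at room temperature, followed by a 5 min reaction with 15 nM final substrate and 10 min with AlphaScreen beads. Recombinant human Tdp1 was used at 1 nM final.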
Starred values were filed as active, the others as inactive; i = inactive; ? = inconclusive; / = no result given; [ ] = another dose, or the depositor's remark. Hits are enriched below; roughly 18% of the tested compounds scored in any of these assays. Unless noted, calls come from the whole dose curve; as a rule, active = well fitted curve in the direction sought with a large enough effect; inconclusive = small, poorly fitted or top-dose-only effect, or another doubt; inactive = no such curve, though single readings can be large; an effect the other way counts as inactive or inconclusive.

SMILES	HepG2 tox	TDP1 cell CPT	IL1B secr inh	TGFb SMAD3 inh	DT40 TDP1 no CPT	TDP1 inh
N#CCCN(Cc1ccccc1)C(=O)c1cccs1	-12%	13%	/	-12%	-7%	-2%
N#CC1=C(SCC(=O)c2ccc(Cl)cc2)NC2=C(C(=O)CCC2)C1c1ccco1 (stereo not given)	-9%	5.2µM*	-88*	?	5.8µM*	2%
COc1ccccc1N1CCN(C(=O)c2cc(-c3ccc(F)cc3)on2)CC1	-3%	-6%	3	?	?	-6%
Cc1cc(/C=N\NC(=O)c2cccs2)c(C)n1-c1ccc2ncccc2c1	-19%	13µM*	-17	5%	10µM*	9%
C/C(=N\NC(=O)CSCc1ccc([N+](=O)[O-])cc1)c1cccc(Br)c1	0%	10µM*	-8	-15%	18µM*	8%
Cc1ccc(O)c(NC(=O)c2cc(C)no2)c1	-12%	1%	45	18%	6%	/
C=CCOC(=O)C1=C(C)NC(SCC(=O)Nc2ccc(C)c(Cl)c2)=C(C#N)C1c1ccco1 (stereo not given)	-50%	?	-3	-31%	29µM*	3%
Cc1[nH]c2ccccc2c1/C=C/c1ccnc2ccccc12	-110%	5.6µM*	/	13µM*	2.8µM*	/
O=C(O)C(=Cc1ccc([N+](=O)[O-])cc1)c1cccc(Cl)c1	-21%	8.2µM*	26	1%	?	/
Cc1ccc(NC(=O)CSCn2nnc3c(=O)[nH]c(Cc4ccc(F)cc4)nc32)c(C)c1	-2%	-16%	/	25%	-12%	?
Cc1c(NC(=O)Nc2cccc(Cl)c2Cl)c(=O)n(-c2ccccc2)n1C	-21%	13%	i	-10%	2%	2%
COc1ccnc(N=CNOCc2ccc(F)cc2Cl)c1C#N	13%	3%	?	-27%	?	-1%
Cc1ccccc1NC(=O)c1ccc(NC(=O)N2CCSc3ncccc32)cc1	-3%	?	/	-13%	?	6%
Cc1ccc(CNC(=O)C2CCC(=O)N(Cc3ccc(Cl)cc3)C2)cc1F (stereo not given)	-20%	?	14	-25%	-29%	1%
COc1cccc(-n2ccnc2SCC(=O)Nc2c(C)cc(C)cc2C)c1	-22%	?	/	?	?	10%
CC(C)Cn1c(SCC(=O)N2CCCCC2)nc2ccccc2c1=O	-21%	?	-1	1%	26µM*	-7%[56.1 µM]
COc1ccc(NS(=O)(=O)c2ccc(NN=Cc3ccc(C(=O)O)cc3)c([N+](=O)[O-])c2)cc1	/	/	/	/	/	45µM*
COc1ccccc1Cn1cc(C(=O)c2ccc(C)cc2)c(=O)c2cc(C)ccc21	-1%	5.2µM*	/	-1%	7.3µM*	5%
CN(Cc1ccccc1)S(=O)(=O)c1ccc(NC(=S)NC(=O)C2CCCC2)cc1	-5%	5.2µM*	8	-6%	4.6µM*	2%
O=C(C1CCN(S(=O)(=O)c2cc(Cl)ccc2Cl)CC1)N1CCOCC1	-6%	-11%	-57*	17%	-4%	4%
Cc1cccc(N2C(N)=C(C#N)C(C#N)(C#N)C2c2ccccc2)c1 (stereo not given)	-2%	21µM*	-9	?	10µM*	11%
CCCSc1ccc([C@H]2N[C@@](C)(C(=O)OC)[C@H]3C(=O)N(C)C(=O)[C@@H]23)cc1	-1%	-29%	13	-8%	-30%	-3%
Cc1ccc(NC(=O)CN2C(=O)CCc3cc(S(=O)(=O)N4CCOCC4)ccc32)cc1N(C)C	-24%	-8%	/	-8%	3%	9%
O=C(O)c1ccc(-c2ccccc2)[nH]c1=O	7%	?	-24	-2%	?	-4%
C=CCC(C(=O)NC(C)c1ccccc1)C(=O)NC(C)c1ccccc1 (stereo not given)	-16%	?	9	0%	-28%	/
SMILES	HepG2 tox	TDP1 cell CPT	IL1B secr inh	TGFb SMAD3 inh	DT40 TDP1 no CPT	TDP1 inh
CC(C)CC1NC(=O)N(CC(=O)Nc2ccc(OC(F)F)cc2)C1=O (stereo not given)	-14%	15%	-18	24%	?	-10%
CS(=O)(=O)N1CCCCC1c1cc(C(=O)Nc2ccccc2)no1 (stereo not given)	-13%	-5%	-19	1%	0%	/
O=C(Cn1ccn(-c2ccc(F)c(F)c2)c(=O)c1=O)Nc1ccccc1F	-20%	0%	/	-12%	-2%	1%
COc1ccccc1NS(=O)(=O)c1ccc(N/N=C/C=C/c2ccccc2[N+](=O)[O-])c([N+](=O)[O-])c1	0%	-11%	3	6%	?	4%
CS(=O)(=O)N1CCC2(CCCN(c3ccncc3)C2)CC1	/	5%	/	/	-24%	/
O=C(COC(=O)c1ccccc1F)Nc1ccc(S(=O)(=O)N2CCOCC2)cc1	2%	-22%	-13	6%	-19%	0%
N#Cc1c(-c2ccccc2)cc(-c2ccccc2)nc1SCC(O)CS(=O)(=O)Cc1ccccc1 (stereo not given)	-15%	10µM*	/	-11%	5.8µM*	-8%[12.3 µM]
COc1ccc(CNC(=O)CCSCc2cccc(F)c2)cc1	-3%	7%	13	-4%	3%	/
Cc1ccc2oc(-c3ccc(C)c(NC(=O)COc4ccccc4C)c3)nc2c1	4%	-14%	/	8%	?	/
COCCNC(=O)/C(C#N)=C/c1ccc(O)c([N+](=O)[O-])c1	24%	-5%	15	-5%	?	-8%
CC(=O)N1CCN(c2ccccc2NC(=O)COc2ccccc2C)CC1	-2%	?	0	3%	?	3%
Cc1ccc(O)c(C(=O)c2cnc3c(c2)CN(CCC(C)C)C(=O)N3)c1	-36%	10µM*	-15	-33%	12µM*	6%
COc1ccc(C2c3c(ncn(CCCN4CCOCC4)c3=N)Oc3ccc4ccccc4c32)cc1OC (stereo not given)	-74%	23µM*	0	?	13µM*	7%
CCC1=NN(C(=O)c2ccc(Cl)cc2)C(O)(c2ccccc2)C1 (stereo not given)	-88%	23µM*	-8	?	?	2%
Cc1c(Cl)cccc1-n1ncc(C(=O)N2CCc3ccccc3C2)c1C1CCN(C(=O)OC(C)(C)C)CC1	-4%	?	/	-17%	21µM*	0%
COCCNC(C)C(=O)Nc1ccc(Br)cc1 (stereo not given)	-5%	-17%	0	3%	-12%	2%
